Sampled rows, rich in hits. Any-hit rate of the full collection: about 3.7%.
BoNT-A LC inh2: blocks Botulinum neurotoxin A light chain protease; 360,000 compounds, 0.17% hits; inhibition, % at 10 µM; multiplex microsphere protease substrate cleavage, flow cytometry; note: plate controls were buffer without enzyme for full effect and enzyme alone for no effect
MazF activator: activators of E. coli MazEF toxin-antitoxin RNase; P0AE70; FAM/BHQ RNA-DNA oligo cleavage fluorescence, 5 h; activation, % at 20 µM; 350,000 compounds, 0.32% hits; in the data active = activation above about 50%
Anthrax LF inh2: anthrax lethal factor protease inhibition; 360,000 compounds, 0.12% hits; multiplex microsphere protease cleavage assay, LF; P15917; inhibition, % at 10 µM; AID 588501; note: plate controls were buffer without enzyme for full effect and enzyme alone for no effect
Target sequence (P15917 whole entry, looked up): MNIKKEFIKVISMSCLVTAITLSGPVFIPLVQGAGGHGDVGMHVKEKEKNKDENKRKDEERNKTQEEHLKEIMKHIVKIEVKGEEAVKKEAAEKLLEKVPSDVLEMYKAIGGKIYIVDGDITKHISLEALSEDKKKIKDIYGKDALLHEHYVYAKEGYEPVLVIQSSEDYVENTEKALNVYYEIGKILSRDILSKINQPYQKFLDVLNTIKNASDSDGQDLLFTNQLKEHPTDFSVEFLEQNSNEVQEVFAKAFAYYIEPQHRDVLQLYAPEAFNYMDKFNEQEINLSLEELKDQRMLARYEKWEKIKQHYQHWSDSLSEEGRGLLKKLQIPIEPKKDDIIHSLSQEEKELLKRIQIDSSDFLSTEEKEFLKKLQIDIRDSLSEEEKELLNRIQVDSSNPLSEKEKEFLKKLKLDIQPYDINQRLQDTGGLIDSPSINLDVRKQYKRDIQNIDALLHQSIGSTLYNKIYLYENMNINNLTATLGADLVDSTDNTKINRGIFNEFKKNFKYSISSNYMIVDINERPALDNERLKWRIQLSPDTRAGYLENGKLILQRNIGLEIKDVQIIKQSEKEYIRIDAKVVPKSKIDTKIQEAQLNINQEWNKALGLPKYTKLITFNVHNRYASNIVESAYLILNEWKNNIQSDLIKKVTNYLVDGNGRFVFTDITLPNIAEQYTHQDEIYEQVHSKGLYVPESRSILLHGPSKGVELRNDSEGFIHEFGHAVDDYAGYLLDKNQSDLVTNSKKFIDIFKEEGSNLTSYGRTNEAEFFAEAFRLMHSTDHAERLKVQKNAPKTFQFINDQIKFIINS
Autofluor counter: compound fluorescence in toxin protease inhibitor counterscreen; compound autofluorescence counterscreen, microsphere flow cytometry; stronger effect = higher value; AID 624483; 360,000 compounds, 3.1% hits; fluorescence intensity (concentration not given with the values); in the data active = fluorescence intensity above about 16000; inconclusive = no clear call, values can overlap the other calls
BoNT F protease: inhibitors of Botulinum neurotoxin F light chain protease | Multiplex microsphere protease cleavage assay, flow cytometry | inhibition, % at 10 µM | 360,000 compounds, 0.22% hits | AID 588497; in the data active = inhibition above about 35%, passing the limit was not always enough; inconclusive = no clear call, values can overlap the other calls; note: plate controls were buffer without enzyme for full effect and enzyme alone for no effect
An asterisk follows results filed as active; ? = inconclusive; . = not tested or not shown. Cut-off read from the data, not from the text of the source, unless noted: active = inhibition above about 30%; inconclusive = no clear call, values can overlap the other calls; inactive = below that.

SMILES	BoNT-A LC inh2	MazF activator	Anthrax LF inh2	Autofluor counter	BoNT F protease
CCOC(=O)COn1c(-n2nc(C)cc2C)nc2ccccc2c1=O	-1	1	4	2978	6
COc1ccc(-c2nn3c(C4CCCCC4)nnc3s2)cc1OC	0	9	-3	16665*	2
O=C(Nc1cccc(C(F)(F)F)c1)c1cc(-c2ccco2)on1	-1	2	0	3180	7
CCOc1ccccc1NC(=O)COC(=O)CN1C(=O)NC(C)(C)C1=O	4	-6	1	4570	6
CCOC(=O)c1c(-c2ccccc2)csc1NC(=O)c1cc(S(=O)(=O)N2CCOCC2)ccc1C	1	-14	-2	2263	-2
COc1cccc(N2CCN(C3CC(=O)N(c4ccc(Cl)c(Cl)c4)C3=O)CC2)c1 (centres undefined)	-1	3	-6	4291	-6
CCCNC(=O)c1cc(C2CCCCN2C(=O)CCCc2ccccc2)on1 (centres undefined)	0	.	1	3846	-2
CCn1c(SCC(N)=O)nnc1-c1cc2c(C)nn(-c3ccccc3)c2s1	2	12	-1	23213*	2
Cc1oc(-c2ccc(Cl)cc2)nc1CN1CCCC(C(=O)NCc2ccccn2)C1 (centres undefined)	0	1	-2	22724*	1
CN1CCN(C(=O)/C(=C/c2ccc(F)cc2)NC(=O)c2ccccc2)CC1	-3	-4	-8	4070	-15
COc1ccc(N2CCN(C(=O)c3ccc4c(c3)CCN4S(C)(=O)=O)CC2)cc1	0	6	-3	3839	9
O=C(O)CN1C(=O)C2(OCCCO2)c2ccccc21	0	2	1	23379*	-2
CCc1c(-c2ccccc2)nc2sc3c(c2c1N)CCCC3	0	8	3	5346	0
CN(C)/C=N/c1ncc(C(=O)c2ccc3ccccc3c2)s1	1	2	4	23850*	2
Cc1ccc2c(CN3CCN(CCO)CC3)cc(=O)oc2c1C	0	-3	3	10459	7
COc1ccccc1N1C(C)=CC(=C(C#N)c2nc3ccccc3s2)C=C1C	57*	-50	28	3142	25
Cc1noc(C)c1COc1ccc(C(=O)OCC(=O)Nc2ccc(C(=O)N(C)C)cc2)cc1	4	3	1	4349	20
CC1CCCN(c2nc3c(c(=O)n(C)c(=O)n3C)n2CCSc2nc3ccccc3s2)C1 (centres undefined)	1	7	-4	20318*	1
Cn1nc(-c2ccc(N3CCOCC3)c(NS(=O)(=O)c3ccccc3)c2)c2ccccc2c1=O	-7	13	-1	22480*	-5
CCc1c(C)nc(N)nc1N1N=C1SCC#N	2	9	-2	22462*	2
COc1ccc(C(=O)CSc2nnc(-c3cc4ccccc4cc3O)n2Cc2ccco2)cc1	-1	5	-4	23275*	-6
OCCNCCCOc1ccc(Cl)cc1Br	0	0	-4	22475*	-1
CCOc1ccc(NC(=O)CN(C)C(=O)c2sc3ccccc3c2Cl)cc1OCC	-2	5	-4	5516	-12
CCCn1c(SCC(=O)Nc2nnc(C(C)C)s2)nc2c1c(=O)n(C)c(=O)n2C	-2	13	3	11392	4
COc1ccccc1-c1noc(-c2ccccc2C(=O)Nc2ccccc2)n1	1	24	-1	4282	5
SMILES	BoNT-A LC inh2	MazF activator	Anthrax LF inh2	Autofluor counter	BoNT F protease
Cn1nccc1C(=O)OCC(=O)Nc1nc(-c2ccccc2)cs1	?	-2	0	22484*	1
CCOc1cc(NC(=O)c2ccco2)c(OCC)cc1NC(=O)Cc1ccc(OC)c(OC)c1	3	-5	-10	20919*	5
Cc1cc(C)c(NC(=O)CS(=O)CC(=O)N2CCN(c3ccccc3)CC2)c(C)c1 (centres undefined)	0	2	-2	16393*	-2
CC1=C(C(=O)NCc2ccccc2)C(c2ccccc2OCC(N)=O)NC(=O)N1 (centres undefined)	0	4	2	10262	0
O=[N+]([O-])c1cccc(S(=O)(=O)N2CCN(S(=O)(=O)N3CCCCCC3)CC2)c1	-1	12	2	3030	-1
CCSc1nnc(NC(=O)C(C(F)(F)F)C(F)(F)F)s1	-1	7	-1	23475*	-2
Cn1c(SCC(=O)NC2CCCc3ccccc32)nnc1C1CC1 (centres undefined)	-3	4	2	6753	-11
O=C(Nc1ccccc1C(=O)Nc1nccs1)c1ccccc1	-1	.	0	5607	-3
CN(CCOc1ccccc1)S(=O)(=O)c1ccccc1C#N	.	3	.	.	.
CC(C)N1CCN(Cc2cc3c(cc2Cl)OCO3)CC1CCO (centres undefined)	0	83*	4	4327	-4
Cc1ccc(CSC2=NCCN2S(=O)(=O)c2ccc(C)cc2)cc1	0	-5	2	3649	3
C(=N\n1cnc2ccccc21)/c1cccnc1	1	-11	-2	22275*	1
CC(C)CN(C(=O)COC(=O)CCc1c[nH]c2ccccc12)c1c(N)n(Cc2ccccc2)c(=O)[nH]c1=O	2	5	0	?	3
CCCCc1ccc(NC(=O)c2c(C)noc2C)cc1	-4	-3	0	17390*	-10
CCOc1cc2c(cc1C=O)OC(C)C2 (centres undefined)	0	0	-3	3346	-6
CN(C)c1ccc(/C=C(/NC(=O)c2ccccc2)C(=O)NCCCn2ccnc2)cc1	0	74*	-1	5397	-1
CC(=O)c1cccc(Nc2ccc(Br)cc2)c1	1	.	4	6103	0
C=C(C)CSc1nnc(-c2ccc(OC)cc2)n1N	1	2	1	19732*	1
CC(=O)N1CC(=O)N(c2ccccc2)C1=O	1	7	-2	3363	-22
CCOc1ccc(NC(=O)COC(=O)Cn2nc(C)c([N+](=O)[O-])c2C)cc1OCC	0	-3	0	3554	-1
CC(=O)n1cc(C2C(=O)CC(C)(C)CC2=O)c2ccccc21	3	6	-2	21921*	6
O=C(NCc1cccnc1)c1ccccn1	2	9	1	22039*	2
COc1ccc(CC(=O)c2c(O)cc(O)cc2O)cc1OC	?	1	-2	22635*	-17
C[C@H]1CN([C@@H](C)CO)C(=O)CCCn2cc(nn2)CO[C@@H]1CN(C)C(=O)Nc1ccc2c(c1)OCO2	0	-25	0	3365	-3

Bioassay records from PubChem BioAssay.
